# Reference: PubChem BioAssay AID504700 (The Scripps Research Institute Molecular Screening Center, 2011)
# Out of some 340,000 compounds screened, about 270 (0.079%) were called active. This is one part of a sample in which actives are shown more often than they occur.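 How the source made its calls: active means activation above a cutoff set at the mean over all compounds plus 3 SD (cut at about 18% in these data); inactive means the rest.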
# Biological target: cAMP-dependent protein kinase catalytic subunit beta (Homo sapiens) + cAMP-dependent protein kinase type II-beta regulatory subunit (Homo sapiens) (UniProt P22694+P31323)
# Assay: compounds dissociating PKAc from R2B subunit – biochemical, fluorescence polarization, Cy5-IP20, human, primary screen (AID 504700)
# Settings: PKA-R2B holoenzyme dissociation, at 11.4 µM, stronger effect = higher value, 0% DMSO only, 100% 113 µM cGMP, R2B truncated from residue 108, S112A mutant
# cAMP-dependent protein kinase catalytic subunit beta (Homo sapiens) + cAMP-dependent protein kinase type II-beta regulatory subunit (Homo sapiens), sequence (P31323 whole entry, looked up, other chains not shown): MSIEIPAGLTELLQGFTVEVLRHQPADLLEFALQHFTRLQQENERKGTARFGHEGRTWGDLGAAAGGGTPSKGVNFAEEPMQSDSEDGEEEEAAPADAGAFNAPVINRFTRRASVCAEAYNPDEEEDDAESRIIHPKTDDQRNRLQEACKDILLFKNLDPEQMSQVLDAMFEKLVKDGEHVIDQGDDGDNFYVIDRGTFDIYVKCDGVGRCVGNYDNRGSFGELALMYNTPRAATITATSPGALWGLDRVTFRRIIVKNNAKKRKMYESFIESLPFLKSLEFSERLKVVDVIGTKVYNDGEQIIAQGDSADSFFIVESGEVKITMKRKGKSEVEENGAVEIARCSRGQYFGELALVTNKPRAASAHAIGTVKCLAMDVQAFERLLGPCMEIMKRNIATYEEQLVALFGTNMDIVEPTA
row,SMILES,activation
1,Cc1nn(Cc2ccccc2)c(C)c1C(=O)NCCN1C(=O)S/C(=C\c2ccc(F)cc2)C1=O,-11.8% (inactive)
2,COc1ccc([N+](=O)[O-])cc1NC(=O)C(C)OC(=O)C1c2ccccc2Oc2ccccc21 (stereo unspecified),-4.93% (inactive)
3,COc1ccc([N+](=O)[O-])cc1C1NN=C(c2cccc3ccccc23)S1 (stereo unspecified),20.8% (active)
4,O=C(OCc1cn([C@H]2C[C@H](c3ccccc3)N(C(=O)c3cccs3)C[C@@H]2O)nn1)c1ccccc1,4.15% (inactive)
5,O=C(c1ccc(CS(=O)Cc2ccccc2Cl)o1)N1CCN(c2ccccc2)CC1 (stereo unspecified),2.13% (inactive)
6,CCCCCCNC(=O)O[C@H]1CN(C(=O)OC(C)C)N(C(=O)OC(C)C)[C@@H]2CN(S(=O)(=O)c3ccc(C)cc3)C[C@]12O,-13.6% (inactive)
7,C[C@H]1CN([C@@H](C)CO)C(=O)c2cc(C3=CCCCC3)cnc2O[C@@H]1CN(C)C(=O)Cc1ccccc1,4.23% (inactive)
8,CC1(C)CC(=O)C=C(c2ccccc2CO)C1=O,-3.08% (inactive)
9,Cc1nonc1C(=O)N/N=C/c1ccc(O)cc1,-0.48% (inactive)
10,C[C@H]1CN([C@@H](C)CO)C(=O)c2cc(Br)cnc2O[C@H]1CN(C)S(=O)(=O)c1cccs1,-1.49% (inactive)
11,COc1cccc(OC)c1C(=O)N1CCN(Cc2ccccc2F)CC1,-3.43% (inactive)
12,O=C(Nc1ccc2c(c1)[C@@H]1C[C@@H](CC(=O)N3CCCCC3)O[C@@H](CO)[C@@H]1O2)NC1CCCCC1,-11.6% (inactive)
13,O=C(C1CCCO1)N1CCN(C(=O)C23CC4CC(CC(C4)C2)C3)CC1 (stereo unspecified),7.92% (inactive)
14,CC1(C2CC2)NC(=O)N(CC(=O)N2CCN(c3ccccc3F)CC2)C1=O (stereo unspecified),1.69% (inactive)
15,CC1(C)CN(CCc2ccccc2)C(=O)[C@H]1CC(=O)Nc1ccc(Br)cc1,-0.64% (inactive)
16,CCCCN1C(=O)C(CC(=O)NCc2cccs2)CC(C(=O)N2CCOCC2)=C1C (stereo unspecified),3.17% (inactive)
17,C[C@H](CO)N1C[C@H](C)[C@@H](CN(C)S(=O)(=O)c2ccc(F)cc2)OCc2cnnn2CCCC1=O,-2.57% (inactive)
18,O=C(OCc1ccccc1)N1CCC2CC1c1cc(N3CCN(S(=O)(=O)c4cc(Cl)cc(Cl)c4)CC3)ccc12 (stereo unspecified),-12.1% (inactive)
19,CCOC(=O)c1c(C)[nH]c(C)c1C(=O)COC(=O)/C=C/c1cccc([N+](=O)[O-])c1,-7.22% (inactive)

row,SMILES,activation
1,COc1ccc(C(=O)N/N=C(\C)CC(=O)Nc2ccc(Cl)cn2)cc1,-4.03% (inactive)
2,COc1cccc(C(=O)Nc2ccc3nc4n(c(=O)c3c2)CCCCC4)c1,-0.66% (inactive)
3,COc1ccc(NC(=O)N(C)C[C@H]2Oc3ncc(C#C[C@@H](C)O)cc3C(=O)N([C@H](C)CO)C[C@H]2C)cc1,2.12% (inactive)
4,Cc1ccc([C@H]2C[C@H](O)[C@@H](n3cc(COC(=O)c4ccccc4)nn3)CN2C(=O)C2CCCCC2)cc1,-12.7% (inactive)
5,Cc1csc(=O)n1CCC(=O)OCC(=O)Nc1ccc(N2CCOCC2)cc1,-13.7% (inactive)
6,C[C@@H]1CN([C@@H](C)CO)C(=O)CCCn2cc(nn2)CO[C@H]1CN(C)S(=O)(=O)c1ccc(-n2cccn2)cc1,-4.5% (inactive)
7,COc1ccc(N(CC(=O)NCc2ccc(F)cc2)C(=O)CCC(=O)Nc2nccs2)cc1,-12.4% (inactive)
8,CC1=C(C(=O)N2CCOCC2)CC(CC(=O)NCc2ccco2)C(=O)N1Cc1ccc(F)cc1 (stereo unspecified),-2.68% (inactive)
9,C[C@@H]1CN([C@@H](C)CO)C(=O)CCCn2nncc2CO[C@@H]1CN(C)S(=O)(=O)c1ccc(-c2ccccc2)cc1,8.61% (inactive)
10,COCCCn1c(=O)/c(=C/c2ccccc2OC(C)C)s/c1=C(\C#N)C(=O)Nc1ccc(C(=O)O)cc1,0.06% (inactive)
11,Nc1nnn(CC(=O)N/N=C/c2ccc(O)cc2)n1,-7.14% (inactive)
12,Cc1c(NC(=O)COC(=O)/C=C/c2cccc(F)c2)c(=O)n(-c2ccccc2)n1C,-14.1% (inactive)
13,COc1ccc(C(=O)OCC(=O)Nc2cc(C)on2)cc1F,1.88% (inactive)
14,COC(=O)C(Cc1c[nH]c2ccccc12)NC(=O)CCNC(=O)c1ccco1 (stereo unspecified),7.88% (inactive)
15,N#CC1(Nc2ccc3c4c(cccc24)CC3)CCCCC1,-2.43% (inactive)
16,CCc1cc(-c2nnn(CCC3COCCO3)c2CC)ccc1-c1cn(Cc2ccc3ccccc3c2)nn1 (stereo unspecified),2.92% (inactive)
17,COc1ccc(CC(NC(C)=O)C(=O)NC2CCN(C(=O)c3ccc(OC)c(OC)c3)CC2)cc1OC (stereo unspecified),-5.58% (inactive)
18,COc1ccccc1C1SCCN1C(=O)c1ccc([N+](=O)[O-])cc1 (stereo unspecified),0.16% (inactive)
19,Cc1cn([C@H]2C[C@H](O)[C@@H](CNC(=O)[C@H](N)Cc3cccnc3)O2)c(=O)[nH]c1=O,3.26% (inactive)

row,SMILES,activation
1,CNS(=O)(=O)c1ccc2c(c1)[nH]c(=S)n2C,9.72% (inactive)
2,Cc1ccc(S(=O)(=O)N2CCCCC2)cc1NC(=O)CCNC(=O)c1ccccc1Cl,16.1% (inactive)
3,COc1cccc(Nc2nnc(SCC(=O)N3CC(C)OC(C)C3)s2)c1 (stereo unspecified),19.7% (active)
4,C[C@@H]1CN([C@@H](C)CO)S(=O)(=O)c2ccc(C#Cc3cccc(F)c3)cc2O[C@H]1CN(C)S(=O)(=O)c1cn(C)cn1,7.01% (inactive)
5,CC(C)CCOc1ccc(C(=O)Nc2cc(S(=O)(=O)N3CCOCC3)ccc2N2CCOCC2)cc1,-1.72% (inactive)
6,Cc1cc(=O)c2ccc(NC(=O)c3ccccc3)cc2[nH]1,0.43% (inactive)
7,CCCC(=O)Nc1ncnc2c1ncn2[C@@H]1O[C@@H]2OP(=O)(O)OC[C@H]2[C@H]1OC(=O)CCC,42.6% (active)
8,COc1ccc(CN2C(=O)C(CC(=O)NCc3cccc4ccccc34)CC(C(=O)N3CCOCC3)=C2C)cc1 (stereo unspecified),2.78% (inactive)
9,C=CCn1nc(C(=O)OCC)cc1-c1sc(NC(=O)c2ccccc2)nc1C,4.98% (inactive)
10,CCc1cccc(CC)c1N1C(=O)CC(Sc2ccccc2N)C1=O (stereo unspecified),3.56% (inactive)
11,CC1=C(C(=O)N(C)C)CC(CC(=O)NCCN2CCOCC2)C(=O)N1Cc1ccccc1 (stereo unspecified),10.5% (inactive)
12,C[C@@H]1CN([C@H](C)CO)C(=O)c2cc(Br)cnc2O[C@@H]1CN(C)Cc1cncnc1,2.5% (inactive)
13,CC(OC(=O)c1cccc(S(=O)(=O)N2CCOCC2)c1)C(=O)NCC1CCCCC1 (stereo unspecified),12.7% (inactive)
14,O=C(c1ccc(F)cc1)N1CCCC(C(=O)N2CCCCC2)C1 (stereo unspecified),-0.42% (inactive)
15,Cc1ccn2c(-c3csc(Nc4ccc(C(=O)O)cc4)n3)c(C)nc2c1,-9.54% (inactive)
16,O=C(c1ncn2c1c(=O)[nH]c1ccccc12)N1CCc2ccccc2C1,0.26% (inactive)
17,O=S(=O)(NCCc1ccccc1)c1ccccc1,-0.17% (inactive)
18,Cc1ccc(NC(=O)c2ccco2)cc1,4.37% (inactive)
